Data as given in PubChem BioAssay.
Unmarked numbers belong to inactive results. Calls of active or inactive are those of the source. Cut-off read from the data, not from the text of the source, unless noted: active = inhibition above about 28%; inactive = the rest.

Key:
[1] = StAR promoter reporter inhibitors, counter-screen for LRH-1 inverse agonist project, cell-based, luminescence, high throughput (AID 651611); conditions: StAR promoter luciferase reporter counterscreen, at 3.6 µM, stronger effect = higher value
[2] = target: Nuclear receptor subfamily 5 group A member 2 (Homo sapiens) (UniProt O00482); test: LRH-1 (NR5A2) inverse agonists, retest, confirmation, cell-based, luminescence (AID 651613; in the data active = inhibition above about 42%;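 note: HEK293T cells co-transfected with LRH-1 and StAR promoter luciferase reporter; 0% = vehicle wells and 100% = parental cells lacking receptor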); conditions: cell-based LRH-1 luciferase reporter, inverse agonism; at 3.6 µM; stronger effect = higher value
Chain of Nuclear receptor subfamily 5 group A member 2 (Homo sapiens) (O00482 whole entry, looked up): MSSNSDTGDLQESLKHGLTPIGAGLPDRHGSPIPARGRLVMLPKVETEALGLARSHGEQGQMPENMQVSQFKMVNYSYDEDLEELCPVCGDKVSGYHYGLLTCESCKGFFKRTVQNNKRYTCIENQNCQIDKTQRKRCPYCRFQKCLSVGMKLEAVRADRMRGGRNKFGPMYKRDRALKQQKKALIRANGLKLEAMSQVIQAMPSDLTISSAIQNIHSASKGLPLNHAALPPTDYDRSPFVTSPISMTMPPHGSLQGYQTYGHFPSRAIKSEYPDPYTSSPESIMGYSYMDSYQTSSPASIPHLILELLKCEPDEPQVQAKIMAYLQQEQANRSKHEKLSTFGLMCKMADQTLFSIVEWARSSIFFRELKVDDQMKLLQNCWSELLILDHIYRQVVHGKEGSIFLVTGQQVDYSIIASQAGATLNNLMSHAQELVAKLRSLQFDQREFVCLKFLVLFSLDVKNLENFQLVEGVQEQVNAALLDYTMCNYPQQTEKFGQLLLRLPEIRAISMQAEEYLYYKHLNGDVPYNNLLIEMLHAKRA

[3] = target: Steroidogenic factor 1 (Homo sapiens) (UniProt Q13285); test: SF1 (NR5A1) inverse agonists, counter-screen for LRH-1 inverse agonist project, cell-based, luminescence, high throughput (AID 651614; in the data active = inhibition above about 44%;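 note: cells cotransfected with StAR promoter reporter and SF1 expression vector; 0% = vehicle on cells with receptor and 100% = vehicle on cells lacking receptor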); conditions: cell-based SF1 luciferase reporter, at 3.6 µM, stronger effect = higher value
Chain of Steroidogenic factor 1 (Homo sapiens) (Q13285 whole entry, looked up, the tested form may be a part): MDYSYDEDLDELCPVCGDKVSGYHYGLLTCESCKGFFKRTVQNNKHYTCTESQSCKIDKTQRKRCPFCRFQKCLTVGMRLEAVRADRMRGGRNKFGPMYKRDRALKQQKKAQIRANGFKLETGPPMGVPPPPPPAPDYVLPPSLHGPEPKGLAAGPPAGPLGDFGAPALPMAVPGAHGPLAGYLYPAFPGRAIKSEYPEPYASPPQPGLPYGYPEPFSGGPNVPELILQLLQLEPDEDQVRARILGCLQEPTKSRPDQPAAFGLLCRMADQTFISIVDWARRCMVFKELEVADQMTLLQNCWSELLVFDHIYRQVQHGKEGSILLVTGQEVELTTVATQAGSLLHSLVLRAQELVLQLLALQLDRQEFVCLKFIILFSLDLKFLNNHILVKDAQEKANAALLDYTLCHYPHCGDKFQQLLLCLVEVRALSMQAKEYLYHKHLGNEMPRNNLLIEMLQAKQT

[4] = VP16 transactivation reporter inhibitors, counter-screen for LRH-1 inverse agonist project, cell-based, luminescence, high throughput (AID 651615; in the data active = inhibition above about 33%); conditions: Gal4-VP16 luciferase reporter cells, at 3.6 µM, stronger effect = higher value

Row | Structure (SMILES) | inhibition [1] | inhibition [2] | inhibition [3] | inhibition [4]
1 | Cc1ccc(Nc2nc(-c3cccnc3)nc3ccccc23)cc1 | 36.1% (active) | 54.1% (active) | 59.5% (active) | 14%
2 | O=C(Nc1ccc2oc(-c3ccccc3F)nc2c1)c1ccc([N+](=O)[O-])o1 | -5.27% | 46% (active) | 56% (active) | -24.7%
3 | O=C(O)/C=C/C(=O)Nc1ccccc1SC(F)(F)C(F)(F)C(F)(F)F | 20.1% | 54.8% (active) | 45.5% (active) | 6.88%
4 | COc1ccc(OC)c(CCNC(=O)Cn2nc(C)c3c(C)n(-c4ccc(C)cc4)nc3c2=O)c1 | 38.8% (active) | 68% (active) | 63.8% (active) | 52% (active)
5 | OC[C@@H]1CN(Cc2ccc(-c3ccccc3)cc2)C[C@H](n2cnc3c(NCc4ccco4)ncnc32)O1 | 22.7% | 63.7% (active) | 65% (active) | 33.6% (active)
6 | Cc1ccc(-n2nc(C)c(NC(=O)CCl)c2C)cc1 | 35.8% (active) | 47% (active) | 57.2% (active) | -120%
7 | Cc1cc(OCC(=O)N2CCC(O)CC2)c2c(C)cc(=O)oc2c1 | 5.07% | 44.8% (active) | 35.2% | -6.7%
8 | COC(=O)c1ccc(NC(=O)CSc2nnc(C)n2CC2CCCO2)cc1 (centres undefined) | 3.1% | 50.5% (active) | 40.7% | -3.65%
9 | CC(Nc1ncnc2ccccc12)c1ccccc1 (centres undefined) | 20.9% | 60.2% (active) | 67.9% (active) | 53.7% (active)
10 | c1ccc(Oc2nc(-c3cccnc3)nc3ccccc23)cc1 | 10.6% | 57.3% (active) | 53.3% (active) | 1.32%
11 | Cc1cccc(NC(=O)CSC2=NN3CCCC(=O)N=C3S2)c1C | -10.1% | 53.1% (active) | 49% (active) | -5.97%
12 | Cc1cc(NCCCCCCCNc2cc(C)nc3cc([N+](=O)[O-])ccc23)c2ccc([N+](=O)[O-])cc2n1 | -0.67% | 26.2% | 40.3% | 39.7% (active)
13 | COc1ccc(-c2nnnn2-c2ccccc2OC)cc1 | 8.71% | 53.8% (active) | 54.3% (active) | 0.37%
14 | COC(=O)CNC(=O)c1nn(-c2cccc(OC)c2)c(=O)c2ccccc12 | 25% | 35.9% | 37.3% | -0.96%
15 | COCC(=O)NC1CCN(CC(=O)Nc2ccc(OC)cc2[N+](=O)[O-])CC1 | 14.2% | 60.2% (active) | 60.8% (active) | -2.25%
16 | Clc1ccc(COc2cccc(CNCc3ccncc3)c2)cc1 | 2.94% | 62.4% (active) | 57.7% (active) | 26%
